Screens from PubChem.
ADAM17 inh – inhibits human ADAM17; recombinant ADAM17, EDANS/DABCYL FRET peptide cleavage; inhibition, % at 6.95 µM; actives 0.83% (n = 370,000); P78536;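 active = inhibition above the mean of compounds lying between control limits plus 3 SD, set per campaign, cut at about 8.5% in these data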;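 note: 0% = DMSO-only wells as the low control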
KLK7 zymogen act – activates the human kallikrein-7 zymogen. P49862. purified proKLK7, EDANS-DABCYL substrate fluorescence; 100% is mature enzyme control, 0% vehicle. activation, % at 7 µM. actives 0.9% (n = 370,000). AID 652039;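 active = activation above the mean of all tested compounds plus 3 SD, computed per campaign excluding outliers beyond control limits, cut at about 13% in these data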
PLCb3 inh – PLC-beta3 (human) inhibition, primary screen; Q01970; Purified PLC-beta3, fluorogenic substrate, fluorescence; inhibition, % at 12.2 µM; actives 0.18% (n = 370,000); AID 720704; in the data active = inhibition above about 11%;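 note: 0% = median of compound wells on plate and 100% = full blocker control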
ADAM10 inh – inhibits human ADAM10 | inhibition, % at 7 µM | O14672 | recombinant ADAM10, EDANS/DABCYL FRET peptide cleavage, 3 h | actives 0.62% (n = 370,000) | AID 720582;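 active = inhibition above a per-campaign cutoff equal to the mean of compounds falling between control-based bounds plus 3 SD, cut at about 20% in these data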;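 note: 0% = DMSO wells while the 100% control is not disclosed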
Target sequence (O14672 214-748 limits assumed): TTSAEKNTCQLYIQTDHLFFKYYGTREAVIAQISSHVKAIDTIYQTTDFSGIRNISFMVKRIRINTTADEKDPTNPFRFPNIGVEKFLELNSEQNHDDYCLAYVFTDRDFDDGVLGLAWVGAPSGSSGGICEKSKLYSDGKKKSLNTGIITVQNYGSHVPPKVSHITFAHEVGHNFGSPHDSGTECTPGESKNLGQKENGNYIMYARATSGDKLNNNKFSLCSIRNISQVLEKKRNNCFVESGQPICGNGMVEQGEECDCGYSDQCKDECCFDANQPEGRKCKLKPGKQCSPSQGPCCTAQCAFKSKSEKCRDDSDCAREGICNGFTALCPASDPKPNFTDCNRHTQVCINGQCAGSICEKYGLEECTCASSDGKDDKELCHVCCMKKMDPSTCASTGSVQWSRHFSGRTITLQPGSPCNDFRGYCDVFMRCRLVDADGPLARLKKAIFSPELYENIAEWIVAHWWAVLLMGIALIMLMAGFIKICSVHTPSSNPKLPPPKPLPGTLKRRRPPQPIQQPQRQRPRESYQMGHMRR
PLC-gamma1 inh – PLC-gamma1 (human) inhibition, primary screen | P19174 | purified PLC-gamma1, fluorogenic substrate, fluorescence | inhibition, % at 12.2 µM | actives 0.84% (n = 370,000); in the data active = inhibition above about 9.5%
proKLK7 act conf – confirmation of human kallikrein-7 zymogen activators; purified proKLK7, EDANS-DABCYL substrate fluorescence; scaled: vehicle 0, mature enzyme 100; actives 68% (n = 3,200); shares compounds with KLK7 zymogen act; activation, % at 7 µM; AID 686949;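 active = activation, as change over the incubation, above the mean of all tested compounds plus 3 SD, cut at about 13% in these data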
EDANS-DABCYL int – counter-screen for kallikrein-7 activators: EDANS-DABCYL optical interference. shares compounds with KLK7 zymogen act. EDANS-DABCYL substrate fluorescence interference, no enzyme, 4 h; solvent 0%, active enzyme control 100%. activation, % at 7 µM. actives 80% (n = 3,200). AID 686952;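 active = activation above the all-compound mean plus 3 SD, ignoring values outside control-based bounds, cut at about 4.8% in these data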;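 note: value is the 4 h activation minus the activation read at time zero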
K7 EDANS ctr – EDANS fluorescence interference in dose response, no enzyme. shares compounds with KLK7 zymogen act. EDANS-DABCYL peptide fluorescence interference. EC50, µM. actives 20% (n = 250). AID 720493;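 active = compounds that raise the fluorescence signal in this interference counterscreen, with EC50 at or below 10 µM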;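 note: intact quenched peptide substrate alone read at 355 nm excitation and 520 nm emission; signal is fluorescence gain from T0 to T4 after four hours at room temperature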
* hit, by the source's call; i = inactive; x = no result given. Most compounds without a hit are left out; they make up all but 2.9% or so of the library.

SMILES	ADAM17 inh	KLK7 zymogen act	PLCb3 inh	ADAM10 inh	PLC-gamma1 inh	proKLK7 act conf	EDANS-DABCYL int	others
CNc1cncc(-c2ccc(OC)cc2)n1	i	25.3*	i	i	-455.4	49.0*	40.6*	K7 EDANS ctr=>69.5
Cc1nc2c(c3c1[nH]c1ccccc13)C(O)CC(C)(C)C2 (stereo not drawn)	-477.4	34.1*	i	i	i	41.3*	40.2*
CC(C)(C)OC(=O)C(Oc1ccccc1[N+](=O)[O-])C(=O)OC(C)(C)C	-3.8	324.9*	-1.5	-16.8	4.3	217.4*	204.8*
CCOC(=O)c1csc(NC(=O)CC2CCCC2)n1	-2.6	0.4	-6.9	-0.1	1.3	x	x
Cc1cc(-c2nc3cccnc3s2)ccc1NS(=O)(=O)c1cccs1	i	71.4*	i	i	i	66.0*	56.8*
COCCCn1c(C(=O)N2CCOCC2)cc2c(=O)n3cccc(C)c3nc21	-409.6	18.7*	i	i	i	17.0*	17.7*
CCCCOC(=O)Nc1ccc(S(=O)(=O)Nc2ccc([N+](=O)[O-])cc2)cc1	2.5	0.3	3.7	11.2	3.0	x	x
CC1(C)Oc2cc3oc(C(=O)O)cc(=O)c3cc2-c2ccccc21	i	99.9*	i	i	i	68.1*	66.8*
CCOC(=O)c1[nH]c2ccc(OC)cc2c1NC(=O)CCN1CCCC(C)C1 (stereo not drawn)	-81.0	26.6*	-461.6	-226.2	-342.7	8.9	2.8
Cc1ccc2c(c1)N(CCCC(=O)NCc1cccs1)C(=O)CO2	-1.1	-0.8	1.5	-7.2	-5.3	x	x
COCCCn1c(=N)c(C(=O)NCC2CCCO2)cc2c(=O)n3cccc(C)c3nc21 (stereo not drawn)	i	121.1*	i	i	i	61.4*	71.0*
Cc1cccc(NC(=O)c2ccc(S(=O)(=O)N3CCCC3)cc2)c1C	-2.1	-0.1	4.8	5.9	1.8	x	x
CCOc1nc(N=C(N)N)nc2c(C)cccc12	-82.0	21.5*	-218.0	-228.8	-178.5	12.4	17.2*
COc1ccc2nccc(C(N)=O)c2c1	-317.9	12.8*	i	i	-431.0	26.2*	26.4*
NC(=O)Nc1ccc(Nc2ccccc2)cc1	0.8	0.0	-7.0	6.7	-2.6	x	x
Cc1cccc(NC(=O)Nc2c(-c3ccc(C(F)(F)F)cc3)nc3ncccn23)c1	-8.9	-2.8	-52.9	-39.4	-46.4	x	x
O=C(CCCCCN1C(=O)c2ccccc2C1=O)Oc1ccc2c3c(c(=O)oc2c1)CCC3	-304.3	30.6*	-232.7	i	-214.1	215.5*	146.3*
CC1(C(=O)NCc2ccccc2)Cc2c(-c3ccc4c(c3)OCO4)ccnc2O1 (stereo not drawn)	-16.9	-0.2	-8.8	-59.9	-1.6	x	x
O=C1OCCN1C(=O)[C@H]1[C@H](c2ccccc2)C(c2ccc(F)cc2)=NN1c1ccc(Br)cc1	-23.0	-4.0	-48.5	-65.1	-29.8	x	x
COc1ccc(-c2cc(=O)oc3cc(OC(=O)C4CCCCC4)c(Cl)cc23)cc1	-144.3	63.5*	i	-416.4	i	63.8*	37.3*	K7 EDANS ctr=>69.5
COc1ccc(OC)c(S(=O)(=O)N2CCCCC2C(=O)N2CCN(c3ccccc3F)CC2)c1 (stereo not drawn)	-3.2	0.0	-4.7	-4.3	-1.5	x	x
CCCC(NC(=O)Cc1c(C)c2c(cc(C)c3c(C)coc32)oc1=O)C(=O)O (stereo not drawn)	-269.3	25.8*	i	i	i	-10.9	-12.5
O=C(c1ccco1)N1CCN(C(=O)c2cnn(-c3ccc(Cl)cc3)c2C2CCNCC2)CC1	-2.1	0.1	-8.3	-4.4	0.8	x	x
Nn1c(SCc2c(Cl)cccc2Cl)nnc1-c1n[nH]c2c1CCC2	-3.7	-0.8	-1.5	-3.3	-1.2	x	x
O=c1c(-c2ccccc2Cl)coc2c(CN3CCCCC3)c(O)ccc12	i	59.8*	i	i	i	73.9*	74.1*
SMILES	ADAM17 inh	KLK7 zymogen act	PLCb3 inh	ADAM10 inh	PLC-gamma1 inh	proKLK7 act conf	EDANS-DABCYL int	others
O=C(CC(=O)c1cccs1)c1ccncc1	-2.0	-0.1	-3.6	-8.9	-4.6	x	x
COC(CNC(=O)c1coc2nc3ccccc3nc12)OC	i	46.6*	-408.0	i	-298.1	282.0*	269.1*
Cn1c(=O)c2[nH]c(SCC(=O)N3CCN(c4cccc(C(F)(F)F)c4)CC3)nc2n(C)c1=O	-1.6	0.5	0.2	0.0	0.0	x	x
O=C1Nc2ccccc2C1Cc1ccccn1 (stereo not drawn)	-2.4	-0.3	-17.0	-4.9	-6.1	x	x
COc1ccccc1-c1csc(C(NC(C)=O)c2cccc(F)c2)n1 (stereo not drawn)	-5.1	0.1	-8.2	-8.6	-5.5	x	x
CCOC(=O)CN1C(=O)CC(c2ccccc2)C1=O (stereo not drawn)	-3.3	0.3	4.7	-8.8	2.0	x	x
COC(=O)C1CCN(CC(=O)Nc2ccc(OC)c(Cl)c2)CC1	-0.4	-0.1	4.1	1.2	1.6	x	x
CNc1nc(NCc2ccccc2)c2sccc2n1	-9.2	0.2	-2.1	-33.6	4.7	x	x
c1cc(-c2ccc(N3CCOCC3)cc2)n2ccnc2c1	i	78.8*	i	i	i	47.2*	59.1*
Cc1ccc(-c2nc3ccccn3c2Nc2ccccc2)o1	i	28.4*	i	i	i	63.2*	67.9*
Cc1ccc(C(=O)N2CCc3cc4c(cc3C2C)OCCCO4)cc1 (stereo not drawn)	-18.9	12.9*	-88.3	-62.9	-55.7	5.7	6.7*
CCCCOc1ccc(C(=O)NC2CCCCN(Cc3ccc(Cl)cc3)C2=O)cc1 (stereo not drawn)	5.6	0.6	2.7	16.2	6.4	x	x
Cc1coc2c1c(C)cc1oc(=O)c(CC(=O)NCCCN3CCCC3=O)c(C)c12	-413.1	23.0*	i	i	i	4.2	1.6
O=C1CCC[C@H]2C[C@H](NCc3ccccc3Cl)CC[C@]23CCCN13	-1.6	x	-1.9	-2.9	-2.5	x	x
